Assay outcomes: PubChem BioAssay, National Center for Advancing Translational Sciences (NCATS)
Compounds with a hit are over-represented: about 1.7% of the library has one in this group of screens.
GLP1R inv ag: qHTS of GLP-1 Receptor Inverse Agonists (Inhibition Mode); Glucagon-like peptide 1 receptor (Homo sapiens), P43220; HEK293 GLP-1R CRE-luciferase, luminescence, 24 h; GLP-1R form is constitutively active; Potency, µM (series often up to 38.3 µM), for the others: top-dose activity change, negative = inhibition, hits mostly inhibitors; hit rate 1.6% among 410,000; further: potency means the concentration at half of the fitted maximal effect; on the % scale 0 is the no-effect control and ±100 the full control effect; nearly all actives have a fitted effect of over 55% in size
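Luminescence readout: a drop in cAMP-driven luciferase signal flags inverse agonism at a constitutively active GLP-1R stably expressed in HEK293. Compound exposure lasted 24 hr at 37 deg C, 5% CO2.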
LDHA block: qHTS assay for inhibitors of human lactate dehydrogenase; L-lactate dehydrogenase A chain (Homo sapiens), P00338; purified LDHA, NADH/diaphorase-resazurin fluorescence; stronger effect = lower value; activity change, % (values are at about 110 or 230 µM); hit rate 0.15% among 480,000; AID 1347041, 2019; in the data active means activity change below about -30%; inconclusive means mostly about -25% to -30%;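 further: plate controls were DMSO wells for no effect and wells without enzyme for full effect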
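Enzyme activity of human lactate dehydrogenase 5 (2 nM; 0.06 mM NADH, 0.2 mM pyruvate, 5 min, RT) is measured via a resazurin/diaphorase fluorescence readout of residual NADH.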
GLP1R ag: qHTS of GLP-1 Receptor Agonists | Glucagon-like peptide 1 receptor (Homo sapiens), P43220 | HEK293 GLP-1R CRE-luciferase, luminescence, 4-6 h; cells express a hypersensitive GLP-1R form | Potency, µM (doses to about 45.6 µM), inactives show top-dose activation, usual class: activators | hit rate 0.007% among 380,000 | AID 624172, 2012; further: potency means the concentration at half of the fitted maximal effect; % of control where 0% means no effect
GLP1R cytotox: qHTS of GLP-1 Receptor Inverse Agonists: Cytotox Screen; Potency, µM (series often up to 38.3 µM), for the others: at the top dose activity change, negative = inhibition, hits mostly inhibitors; HEK293 cAMP-luciferase reporter cells, luminescence, 24 h; hit rate 0.13% among 410,000;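 further: loss of luciferase light is scored as toxicity; potency means the concentration at half of the fitted maximal effect; on the % scale 0 is the no-effect control and ±100 the full control effect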
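Seeding density was 200 cells/uL; after overnight-length (12 h) culture, 23 nL compounds went on for 24 h at 37 °C. Readout used a luciferase detection reagent, luminescence taken after 12 min at room temperature.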
IDH1 R132H inh: qHTS for Inhibitors of mutant isocitrate dehydrogenase 1 (IDH1): qHTS | Isocitrate dehydrogenase [NADP] cytoplasmic (Homo sapiens), O75874 | IDH1-R132H enzyme, NADPH consumption, diaphorase/resazurin fluorescence | Potency, µM (top dose mostly 76.6 µM), without a hit: at the top dose activity change, negative = inhibition, usual class: inhibitors | hit rate 0.093% among 390,000 | AID 602179, 2012; further: potency means the concentration at half of the fitted maximal effect; on the % scale 0 is the no-effect control and ±100 the full control effect; nearly all actives have a fitted effect of over 65% in size
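IDH1-R132H (0.5 ug/mL) preincubated 30 min with compound, then NADPH (0.016 mM) and alpha-KG (2 mM) added; 80 min at RT, pH 7.5. Remaining NADPH coupled via diaphorase/resazurin to fluorescence (540/590 nm); concentration-response curves normalized to no-enzyme control.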
PTHR1 agonist: qHTS for PTHR1 Agonists: Primary Screen; Parathyroid hormone/parathyroid hormone-related peptide receptor (Homo sapiens), Q03431; HEK293 GP2 PTHR1 cells, GloSensor cAMP luminescence, 1 h; Potency, µM (titrated, usually from 115 µM), for the others: at the top dose activation, usual class: activators; hit rate 0.075% among 410,000; further: potency means the concentration at half of the fitted maximal effect; nearly all actives have a fitted effect of over 55% in size
Target sequence (Q03431 whole entry, looked up): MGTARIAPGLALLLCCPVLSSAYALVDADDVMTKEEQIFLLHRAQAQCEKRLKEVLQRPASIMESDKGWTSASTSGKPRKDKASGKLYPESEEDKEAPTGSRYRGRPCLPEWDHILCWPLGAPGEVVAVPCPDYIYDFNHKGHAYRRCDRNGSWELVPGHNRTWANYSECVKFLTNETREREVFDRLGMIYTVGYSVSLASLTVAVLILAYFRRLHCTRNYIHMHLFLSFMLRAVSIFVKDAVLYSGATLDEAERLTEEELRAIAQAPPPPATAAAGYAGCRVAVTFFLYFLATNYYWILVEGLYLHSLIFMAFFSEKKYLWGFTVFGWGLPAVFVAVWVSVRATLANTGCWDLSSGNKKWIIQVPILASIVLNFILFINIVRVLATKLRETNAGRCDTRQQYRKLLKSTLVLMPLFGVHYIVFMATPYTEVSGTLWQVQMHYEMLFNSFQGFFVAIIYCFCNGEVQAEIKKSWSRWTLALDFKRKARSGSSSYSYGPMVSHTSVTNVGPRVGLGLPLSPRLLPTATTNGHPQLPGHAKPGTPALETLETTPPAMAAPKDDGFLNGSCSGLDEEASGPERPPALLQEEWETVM
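HEK-293-derived GP2 cells expressing PTHR1 and a GloSensor cAMP reporter, 3,000/well, plated overnight, given luciferin plus IBMX (each 0.5 mM as added) for 1 h at 37 °C, then compound for 1 h at 37 °C. Luminescence was read after 15 min at room temperature.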
* = called active by the depositor; i = inactive; ? = inconclusive; · = not tested or not shown; [ ] = another dose, or the depositor's remark. Unless noted, the call rests on the fitted dose curve; in most records, active means well fitted curve in the direction sought with a large enough effect; inconclusive means small, poorly fitted or top-dose-only effect, or another doubt; inactive means no such curve, though single readings can be large; an effect the other way counts as inactive or inconclusive.

SMILES | GLP1R inv ag | LDHA block | GLP1R ag | GLP1R cytotox | IDH1 R132H inh | PTHR1 agonist
CC1=NN(C(=O)c2ccccc2)C(O)(c2ccc(Br)cc2)C1 (stereo unspecified) | 3.98µM* | -6.0 | 8.9% | -18.9% | 3.9% | -4.5%
CC(C)c1ccc(Nc2c3c(nc4ccccc24)CCCC3)cc1 | · | 6.8 | · | · | · | ·
CCCn1c(N2CCN(Cc3ccc(Cl)c(Cl)c3)CC2)nc2c1c(=O)[nH]c(=O)n2C | · | 9.8 | · | · | · | ·
Cc1ccc(CCNC(=O)c2ccc3c(c2)N(Cc2ccc(F)cc2)CCS3)cc1 | -24.5% | -3.0 | · | 0.1% | -2.6% | -20.9%
COc1ccc(OC)c(NC(=O)CSC2=Nc3ccccc3C3=NC(CC(=O)NCc4ccco4)C(=O)N23)c1 (stereo unspecified) | 11.2µM* | -5.7 | · | 17.2% | 0.0% | -19.7%
Cc1cc(N2CCCCC2)nc(Nc2ccc(NC(=O)Nc3ccccc3)cc2)n1 | · | 0.7 | · | · | · | ·
OCC1(Cc2ccccc2F)CCCN(CC2CCCCC2)C1 (stereo unspecified) | ? | -2.0 | 23.8% | -16.8% | -3.3% | 0.4%
CCOC(=O)C(=NNc1ccc(C)cc1)C(=O)OCC | · | 0.8 | · | · | · | ·
N#Cc1ccc(Cc2cnc(NC(=O)c3ccsc3)s2)c(C(F)(F)F)c1 | · | 0.4 | · | · | · | ·
Cc1cccc(-n2cc(CN3CCN(Cc4nccn4C)CC3)c(-c3cccc(F)c3)n2)c1 | 4.47µM* | 1.0 | 13.9% | ? | -5.0% | i
CN(C)CCCN(C(=O)c1ccco1)c1nc2ccc(Br)cc2s1 | 3.16µM* | -1.6 | 8.4% | ? | 3.7% | i
CCOC(=O)C(=NC1CCS(=O)(=O)C1)NNc1cc(Cl)ccc1Cl (stereo unspecified) | ? | -2.2 | 1.1% | ? | 2.4% | i
O=C1CC(/C=C/c2ccncc2)=Nc2ccccc2N1 | 2.51µM* | -3.9 | 4.3% | -23.8% | -6.7% | -30.8%
Cc1cc(C(=O)Nc2cccc(C(=O)O)c2)oc1C | 1.26µM* | -3.1 | -32.0% | -1.0% | 2.2% | -18.3%
CN(CC(O)COc1ccc2ccccc2c1)C1CCCCC1 (stereo unspecified) | 8.91µM* | 1.1 | 0.4% | -20.4% | 4.8% | i
Cc1ccc(C)c(N(C(=O)c2nsc(Cl)c2Cl)C(C(=O)NC2CCCC2)c2ccc(O)cc2)c1 (stereo unspecified) | 5.62µM* | -3.7 | 0.4% | 8.9% | -6.3% | -19.2%
Cc1cc(C(=O)Nc2ccc3c(c2)OCO3)no1 | ? | 2.6 | -2.0% | 1.0% | 2.1% | i
Cc1c(C)n(Cc2ccccc2)c2ncnc(NCCCN(C)C)c12 | ? | 0.3 | 8.6% | -9.0% | 10.7% | -2.7%
CCOC(=O)/C(=N/Nc1ccccc1)N1CCCc2ccccc21 | ? | -8.4 | 0.0% | 4.3% | 25.3% | i
C[C@H]1CN([C@@H](C)CO)C(=O)Cc2cc(NC(=O)CCC(F)(F)F)ccc2O[C@H]1CN(C)Cc1ccc(-c2ccccc2)cc1 | 4.47µM* | -0.9 | -1.0% | 1.7% | -7.9% | 6.8%
COc1cc2c(cc1NC(=O)C(c1ccccc1)c1ccccc1)CCCC2 | 2.82µM* | -1.3 | -5.8% | -4.4% | -3.0% | i
C=C(C)c1cccc(C(C)(C)NC(=O)NC(CC)CO)c1 (stereo unspecified) | · | 0.1 | · | · | · | ·
CC(C)(C)c1ccc(C(=O)NCC2CCCN2S(=O)(=O)c2ccccc2)cc1 (stereo unspecified) | 5.01µM* | 7.6 | 6.2% | -20.5% | 0.0% | -11.2%
Cc1cccc(N(C(=O)Cn2nnc(-c3ccccc3F)n2)C(C(=O)NC(C)(C)C)c2ccncc2)c1 (stereo unspecified) | -8.3% | -6.5 | 3.3% | -11.7% | 2.6% | i
Cc1ccc(C)c(NC(=O)C(C)N(C)Cc2ccc3ccccc3c2)c1 (stereo unspecified) | · | 6.4 | · | · | · | ·
SMILES | GLP1R inv ag | LDHA block | GLP1R ag | GLP1R cytotox | IDH1 R132H inh | PTHR1 agonist
N#CCc1ccc(NC(=O)/C=C/c2ccc([N+](=O)[O-])o2)cc1 | -101.2% | 1.1 | -0.9% | 3.98µM* | 0.0% | -57.4%
COc1ccc(/C(O)=C2\C(=O)C(=O)N(c3ccccn3)C2c2ccc(C(C)C)cc2)cc1 (stereo unspecified) | · | 2.9 | · | · | · | ·
NC(=O)CN1c2ccc(Br)cc2-c2ccccc2S1(=O)=O | · | -6.1 | · | · | · | ·
CCOC(=O)c1ccc2[nH]c3c(c2c1)CCCC3C(=O)OCC (stereo unspecified) | 5.01µM* | -0.4 | 19.8% | -9.2% | 2.8% | -12.7%[57.5 µM]
CCN1CCN(CC(=O)Nc2cc(S(=O)(=O)N(CC)c3ccccc3)ccc2Cl)CC1 | 10µM* | -0.8 | 8.1% | ? | -5.9% | -24.0%
CN(C)c1nc(-c2ccccn2)nnc1-c1ccccc1 | 6.1% | 5.3 | -7.1% | ? | -1.0% | i
C/C(CC(=O)Nc1ccc(Cl)c(Cl)c1)=N\NC(N)=S | 11.2µM* | 3.1 | -5.9% | ? | 5.9% | i
Cc1cc(S(=O)(=O)N2CCN(C(=O)c3ccc(-n4cccc4)cc3)CC2)ccc1Br | · | -3.6 | · | · | · | ·
Cc1c(C)n(CCCN(C)C)c2ncnc(Nc3ccccc3)c12 | ? | -0.1 | 3.5% | -1.8% | 0.0% | -13.5%
FC(F)C(F)(F)Oc1cccc(Nc2nccn3c(-c4ccc5ccccc5c4)cnc23)c1 | 11.2µM* | -79.3* | -0.6% | -5.2% | · | -73.2%
O=C(N/N=C/c1ccc(Br)cc1)c1ccc(Br)o1 | -4.2% | -31.7* | 4.1% | -3.8% | 2.1% | -43.7%
Cc1ccc(-c2nn(-c3cccc(F)c3)cc2CN(Cc2nccn2C)C(C)C)o1 | ? | -0.2 | -0.1% | ? | 4.6% | i
CC(C)=C[C@H]1C[C@H](C)[C@H]2CC[C@H](C)c3c(O[C@@H]4OC[C@@H](O)[C@H](O)C4O)c(O)c(C)c1c32 (stereo partly specified) | 10µM* | 1.7 | 1.4% | -25.0% | -8.2% | -16.6%
O=C(NC1(c2ccccc2)CCC1)c1ccc(F)cc1Br | · | -2.9 | · | · | · | ·
CCC(CCNC(=O)c1cc(C)nc2ccccc12)NC(=O)c1cc(C)nc2ccccc12 (stereo unspecified) | · | 6.1 | · | · | · | ·
